# In the library only some 19% were active in any assay of this set; here they are far more common.
# HT1080 IDH1KD tx = kills HT-1080 cells with IDH1 knockdown; HT-1080 IDH1 knockdown viability, ATP luminescence, 48 h; Potency, µM (top dose mostly 46.1 µM), for the others: at the highest dose activity, negative = toxicity, hits mostly cytotoxic; 360,000 tested, 2% active; AID 686971;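 note: potency is the fitted concentration of half-maximal effect; 0% = DMSO wells and -100% = cell-free medium wells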
#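 Knockdown cells (IDH1KD HT-1080) received compounds 2 h after plating at 750 cells/well and were kept 48 h at 37 °C in 5% FBS RPMI. A CellTiter-Glo luminescence read gave % activity for curve fitting.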
# IL-1B inflam inh = blocks inflammasome-driven IL-1 beta release. THP-1 LPS/ATP IL-1B secretion, AlphaLISA, 16 h; active compounds read low. activity change, % at 57.5 µM. 360,000 tested, 4.7% active. AID 743279; in the data active = activity change below about -50%; inconclusive = mostly about -30% to -49%
#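 THP-1 cells pretreated 1 hr with compounds (up to 57.5 uM final), then stimulated with LPS (250 ng/mL final) plus ATP (1.25 mM final); secreted IL-1B measured by AlphaLISA after 16 hr, decreased signal indicating inhibition.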
# HT1080-NT tox = kills 2HG-producing HT-1080-NT fibrosarcoma cells; Potency, µM (highest dose often 46.1 µM), for the others: at the top dose activity, negative = less viability, most hits filed as cytotoxic; 360,000 tested, 1.6% active; HT-1080-NT fibrosarcoma viability, CellTiter-Glo ATP luminescence, 48 h; AID 686970;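 note: NT is the 2HG producing partner of a matched IDH1 knockdown line; potency is the fitted concentration of half-maximal effect; 0% = DMSO-treated cells and -100% = media-only wells without cells; nearly all actives have a fitted effect of over 55% in size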
#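 Fibrosarcoma NT cells, 750 per well in 5% FBS RPMI, were exposed to compound for 48 hours. Viability: CellTiter-Glo luminescence.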
# TDP1 cell noCPT = qHTS for Inhibitors of human tyrosyl-DNA phosphodiesterase 1 (TDP1): qHTS in cells in absence of CPT | Potency, µM (highest dose often 46.2 µM), for the others: at the highest dose activity change, negative = growth inhibition, actives largely listed as inhibitors | DT40 Tdp1-/- hTDP1 cells, no CPT, ATP luminescence, 48 h | 420,000 tested, 15% active | AID 686978, 2013; note: potency is the fitted concentration of half-maximal effect; nearly all actives have a fitted effect of over 55% in size
#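 Readout: luminescence from CellTiter-Glo after 30 min in the dark at RT. Cells: DT40 Tdp1-/- with stable hTDP1, 400/well. Exposure: compounds alone, ≥48 hr, 37 °C.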
# DT40 TDP1 CPT = DT40-hTDP1 cell growth loss with CPT; chicken DT40 Tdp1-/-;hTDP1 cells + 20 nM CPT, ATP luminescence, 48 h; 420,000 tested, 12% active; Potency, µM (highest dose often 46.2 µM), inactives show at the top dose activity change, negative = growth inhibition, usual class: inhibitors; note: potency is the fitted concentration of half-maximal effect; nearly all actives have a fitted effect of over 55% in size
#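 Cell growth measured by CellTiter-Glo luminescence after a minimum 48 h, 37 C compound exposure with 20 nM CPT in Tdp1-knockout DT40 cells stably expressing hTDP1, seeded 400/well; qHTS titration format.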
# Active calls of the source: *; ? = inconclusive; . = no result given; [ ] = remark or other dose. Unless noted, calls come from the whole dose curve; as a rule, active = well fitted curve in the direction sought with a large enough effect; inconclusive = small, poorly fitted or top-dose-only effect, or another doubt; inactive = no such curve, though single readings can be large; an effect the other way counts as inactive or inconclusive. Unless noted, % is set by controls: 0 for no effect and ±100 for the full control effect.
SMILES,HT1080 IDH1KD tx,IL-1B inflam inh,HT1080-NT tox,TDP1 cell noCPT,DT40 TDP1 CPT
CCCCCC(=O)C(=O)c1ccc(O)cc1O,11%,25,14%,-22%,-5%
CC1(C)C(=O)N(CC(=O)Nc2ccc(Cl)cc2)c2ccccc21,.,.,.,-3%,-5%
COC(=O)c1c(NC(=O)/C=C/C(=O)O)sc(C)c1-c1ccc(C(C)C)cc1,?,-101*,?,21µM*,4.6µM*
CCn1c(CCc2ccccc2)n[nH]c1=S,-1%,-6,?,?,-7%
COc1cc(OC)cc(C(=O)NCCc2cnc[nH]2)c1,1%,0,-1%,-2%,?
COc1ccccc1NC(=S)NC1CCCCCC1,2%,-3,30%,18µM*,?
Cc1ccc(-c2nnc(Nc3ccc(O)cc3)c3ccccc23)cc1S(=O)(=O)N1CCN(C)CC1,.,.,.,18µM*,?
C[C@@H]1CN([C@@H](C)CO)C(=O)CCCn2nncc2CO[C@H]1CN(C)C(=O)C1CCCCC1,4%,5,1%,-18%,0%
CCOC(=O)C1=CCN(S(=O)(=O)c2ccccc2C)C1c1cccc(F)c1 (configuration not stated),-18%,50,5%,16µM*,?
CCOC(=O)N1CCN(C(=O)C(CC(C)C)NS(=O)(=O)c2ccc(C)cc2)CC1 (configuration not stated),1%,26,-2%,-8%,?
C/C(=N\NC(=O)c1c(-c2ccccc2Cl)noc1C)c1cccc(NC(=O)C(C)C)c1,12%,-13,5%,23µM*,?
O=C(CSc1ncnc2scc(-c3ccccc3)c12)N1CCN(c2ccccc2F)CC1,8%,-1,11%,18µM*,?
c1ccc2c(c1)ncc1cccn12,-20%,20,1%,-6%,-2%
COc1ccccc1N1CCN(S(=O)(=O)CCNC(=O)c2ccc(Br)o2)CC1,-1%,18,-4%,-27%,-19%
O=C(COC(=O)c1ccccc1Cl)NCc1cccs1,9%,7,5%,0%,-4%
COc1cccc(-c2cc3c(c(OC)c2)OCCN(Cc2ccccc2O)C3)n1,.,.,.,-16%,0%
COc1cccc(NC(=O)COC(=O)c2sccc2C)c1,7%,-14,4%,-26%,-15%
CCCCn1c(SCC(=O)Nc2ccc3c(c2)CCC3)nc2ccccc2c1=O,-1%,2,-2%,0%,?
CS(=O)(=O)Nc1ccc(-c2cccc3nccn23)cc1,-1%,19,9%,0%,3%
CN(C)c1cc[n+](CC(=O)Nc2ccc(OC(F)F)cc2)cc1,?,-12,-20%,15µM*,23µM*
CCOc1ccccc1N(CC(=O)Nc1cccc(OC)c1)S(=O)(=O)c1ccccc1,-4%,10,2%,?,29µM*
CCCC(CCC)C(=O)Nc1cccc(-c2nc3cccnc3s2)c1,.,.,.,-2%,-8%
Cn1c(SCC(=O)N2CC(=O)Nc3ccccc32)nc2ccccc2c1=O,7%,?,3%,1%,-14%
O=C1CN(C(=O)c2ccc(Br)o2)C(c2ccc(F)cc2)c2cc(F)ccc2N1 (configuration not stated),?,-25,-17%[9.24 µM],-21%,?
CCn1c(SCc2ccc(Cl)c(Cl)c2)nnc1C(C)NC(=O)c1ccc(OC)cc1 (configuration not stated),5%,-8,6%,16µM*,16µM*
SMILES,HT1080 IDH1KD tx,IL-1B inflam inh,HT1080-NT tox,TDP1 cell noCPT,DT40 TDP1 CPT
NS(=O)(=O)c1ccc(CNC(=S)NC2CCCC2)cc1,14%,-11,25%,-21%,16%
O=[N+]([O-])c1cccnc1C1OCCO1,15%,6,7%,2%,18%
CC1C2NC(=O)N(Cc3ccccc3)C1(C)Oc1ccccc12 (configuration not stated),0%,9,-4%,?,-24%
CS(=O)(=O)c1ccc(C(O)C(CO)NC(=O)C(Cl)Cl)cc1 (configuration not stated),.,.,.,1.6µM*,?
CC(=O)Nc1cc(-c2nn(C)c(=O)c3ccccc23)ccc1N1CCOCC1,12%,16,-1%,5%,27%
COc1ccc(NC(=O)C(c2ccccc2F)n2c(=O)c(-c3ccco3)nc3ccccc32)cc1 (configuration not stated),-6%,-15,-5%,?,?
Cc1ccc(NC(=O)Cn2cc(S(=O)(=O)N3CCN(c4ccccc4F)CC3)c3ccccc3c2=O)cc1F,.,.,.,-29%,-20%
Cc1ccc(CN2C(=O)CSCC2(C)C(=O)NCc2ccccc2)cc1 (configuration not stated),12%,-10,14%,?,21µM*
CCOC(=O)Cn1c(=NC(=O)c2cc(-c3cccs3)nc3ccccc23)sc2cc(S(N)(=O)=O)ccc21,-25%,-11,?,16µM*,23µM*
CCN(CC)CCCNc1nc2cc(OC)c(OC)cc2c2nc(-c3cccnc3)nn12,-1%,-90*,-3%,13µM*,15µM*
COC(=O)C1OC(OC2CC[C@]3(C)C(CC[C@@]4(C)[C@@H]3CC=C3[C@@H]5CC(C)(C)CC[C@]5(C(=O)OC5OC(CO)C(O)C(O)C5O)CC[C@]34C)C2(C)C)C(O)C(O)C1O[C@H]1OCC(O)C(O)C1O (some centres not stated),?,-56*,?,-74%,?
COCCN1C(=O)c2[nH]nc(-c3ccccc3O)c2C1c1ccc(OC)cc1 (configuration not stated),-17%,-24,-2%,-20%,-4%
CC(=O)Nc1ccc(C23CC4CC(CC(C4)C2)C3)cc1,4%,11,-3%,?,-1%
CCN(Cc1cccc(S(=O)(=O)O)c1)c1ccc(C(=C2C=CC(=[N+](CC)Cc3cccc(S(=O)(=O)O)c3)C=C2)c2ccccc2S(=O)(=O)[O-])cc1,.,.,.,13µM*,2µM*
Cc1nn(CCCC(=O)N2CCN(c3ccc(F)cc3)CC2)c(C)c1[N+](=O)[O-],-2%,-24,-3%,21µM*,16µM*
CN1OC[C@@H]2CN(C(=S)NCCc3ccccc3)[C@H](c3ccccc3Br)C[C@@H]21,?,-25,-17%,16µM*,?
COC(=O)c1ccc2c(c1)c(C#Cc1ccccc1)c(-c1ccccc1)n2C,1%,13,8%,16µM*,21µM*
CCC(C)c1ccc(OCC(=O)Nc2cccc(-c3nc4ncccc4o3)c2)cc1 (configuration not stated),.,.,.,16µM*,-89%
CC(=O)N1C[C@H]2CON(C)[C@H]2C[C@H]1c1cccc(-c2cc(Cl)cc(Cl)c2)c1,-7%,-23,-12%,23µM*,?
C[C@@H](CN1C(=O)C(=O)NC[C@@H]1Cc1ccc(O)cc1)NC(=O)Cc1ccccc1,15%,18,14%,-16%,-12%
Cc1ccc(S(=O)(=O)N(C)c2nc3ccccc3[nH]c2=S)cc1,3%,0,12%,?,?
Cc1cc(C)c(C#N)c(SCC(=O)Nc2c(C)n(C)n(-c3ccccc3)c2=O)n1,16%,9,4%,-15%,-5%
CCCN1CC(O)=C(C#N)C1=O,16%,13,12%,15%,7%

# Assay outcomes deposited in PubChem BioAssay by National Center for Advancing Translational Sciences (NCATS).
